Inconclusive results are not listed. A call without a number means that no potency is given here. The source holds several records for some structures; these can differ, active in one and inactive in another. Activity calls are given as the source filed them. Unless noted, calls come from the whole dose curve.
Experiments:
[1] = Nuclear factor erythroid 2-related factor 2/antioxidant responsive element (Nrf2/ARE) small molecule agonists: qHTS cell viability counter screen in human keratinocytes (AID 1919968; active = well fitted curve in the direction sought with a large enough effect in the repeat runs; an effect the other way counts as inactive or inconclusive; note: nearly all actives have a fitted effect of over 55% in size; note: potency is the fitted concentration of half-maximal effect)
Method in brief: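 CellTiter-Fluor fluorescence, read 1 h after reagent, gave viability in the same wells as the ARE-luciferase assay. KeratinoSens cells (1,500/well) had 23 h compound exposure at 37 C/5% CO2 following 5 h plating.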

[2] = Nuclear factor erythroid 2-related factor 2/antioxidant responsive element (Nrf2/ARE) small molecule agonists: luciferase reporter gene qHTS assay in human keratinocytes (AID 1919969); note: nearly all actives have a fitted effect of over 35% in size
[3] = target: Gonadotropin-releasing hormone receptor (Homo sapiens) (UniProt P30968); test: Human gonadotropin-releasing hormone receptor (GnRHR) small molecule agonists, calcium flux assay in GnRHR-HEK293 cells (AID 1920063); note: nearly all actives have a fitted effect of over 35% in size
Method in brief: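 Agonist mode: compounds at 15 concentrations, in triplicate, went onto calcium dye-loaded GnRHR-HEK293 cells. Intracellular calcium was then followed as 480/540 nm fluorescence at 1 s intervals over 3 min.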

[4] = target: KiSS-1 receptor (Homo sapiens) (UniProt Q969F8); test: Human kisspeptin (KISS1R) small molecule agonists, calcium flux assay in KISS1R-HEK293 cells (AID 1920064; active = well fitted curve in the direction sought with a large enough effect in the repeat runs; an effect the other way counts as inactive or inconclusive)
Method in brief: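 Agonist mode: intracellular calcium rise tracked at 1 s intervals over 3 min (480/540 nm) immediately after compound addition to dye-loaded KISS1R-HEK293 stable cells. Each compound tested at 15 concentrations in triplicate.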

[5] = G protein-coupled receptor (GPCR) small molecule agonists, calcium flux assay: HEK293 wild type cell line counter screen (AID 1920065)
Method in brief: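 Calcium flux counter screen: compound added in agonist mode at 15 concentrations in triplicate to dye-loaded parental HEK293 cells. Fluorescence (480/540) read kinetically for 3 min; ATP served as positive control.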

[6] = p53 small molecule agonists, cell-based qHTS assay with human liver microsomes (AID 1963577)
Method in brief: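 p53RE-bla reporter cells were pre-incubated 5 h at 37 C, then treated with compounds plus human liver microsomes (0.5 mg/mL final) and NADPH (0.5 mg/mL final) for 16 h at 37 C. Beta-lactamase activity was read by LiveBLAzer fluorescence after 2 h at room temperature.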

[7] = p53 small molecule agonists, cell-based qHTS assay with rat liver microsomes (AID 1963578)
Method in brief: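 p53RE-bla cells were exposed to compounds together with rat liver microsomes (0.5 mg/mL final) and NADPH (0.5 mg/mL final) for 16 h at 37 C, then read by LiveBLAzer beta-lactamase fluorescence after 2 h at room temperature.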

[8] = p53 small molecule agonists, cell-based qHTS assay with human liver microsomes: qHTS cell viability counter screen (AID 1963579); note: nearly all actives have a fitted effect of over 45% in size
Method in brief: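 p53RE-bla cells (4,000/well) were pre-incubated 5 h at 37 C, then given compounds in DMSO plus human liver microsomes (0.5 mg/mL final) and NADPH (0.5 mg/mL final) for 16 h at 37 C. Viability was read by CellTiter-Glo luminescence.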

[9] = p53 small molecule agonists, cell-based qHTS assay with rat liver microsomes: qHTS cell viability counter screen (AID 1963580); note: nearly all actives have a fitted effect of over 45% in size
Method in brief: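 Luminescent ATP readout (CellTiter-Glo, 30 min at room temperature) reports viability of p53RE-bla HCT-116 cells after 16 h at 37 C with test compounds under metabolic activation by rat liver microsomes and NADPH at 0.5 mg/mL final each.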

[10] = p53 small molecule agonists, cell-based qHTS assay: qHTS cell viability counter screen (AID 1963581); note: nearly all actives have a fitted effect of over 45% in size
Method in brief: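 Counter screen read by CellTiter-Glo luminescence (ATP content, 30 min at room temperature), run in the same wells as the beta-lactamase reporter read. HCT-116 p53RE-bla cells saw compounds for 16 h at 37 C.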

[11] = p53 small molecule agonists, cell-based qHTS assay (AID 1963582; active = well fitted activation curve with a large enough effect in the signal ratio in the repeat runs, not every such curve was filed as active; the % refers to the signal ratio)
Method in brief: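 Read-out is beta-lactamase FRET fluorescence after 2 h at room temperature with LiveBLAzer B/G substrate. p53 response element-bla cells were treated 16 h at 37 C with compounds in DMSO, added 5 h after seeding.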

[12] = target: 5-hydroxytryptamine receptor 2A (Homo sapiens) (UniProt P28223); test: 5-hydroxytryptamine receptor 2A (HTR2A) small molecule antagonists, cell-based qHTS assay (AID 1963586); note: nearly all actives have a fitted effect of over 45% in size
Method in brief: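 CHO cells stably expressing human HTR2A were plated for 18 h at 37 C, then loaded with calcium dye for 1 h. Compounds were preincubated 5 min at room temperature before DOI (4 nM solution) was added. Kinetic fluorescence was read for 3 min.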

[13] = target: 5-hydroxytryptamine receptor 2A (Homo sapiens) (UniProt P28223); test: 5-hydroxytryptamine receptor 2A (HTR2A) small molecule agonists, cell-based qHTS assay (AID 1963587); note: nearly all actives have a fitted effect of over 30% in size
Method in brief: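 HTR2A-CHO cells, plated 18 h at 37 C/5% CO2, dye-loaded 1 h at 37 C; compounds in DMSO added by pin tool (agonist mode). Intracellular calcium flux read as kinetic fluorescence on FDSS over 2 min at 1 s intervals.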

[14] = target: Muscarinic acetylcholine receptor M1 (Homo sapiens) (UniProt P11229); test: Cholinergic receptor muscarinic 1 (CHRM1) small molecule antagonists, cell-based qHTS assay (AID 1963588); note: nearly all actives have a fitted effect of over 40% in size
Method in brief: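 Compounds were tested at 15 concentrations in three independent runs. Dye-loaded CHRM1-CHO cells were exposed 5 min at room temperature before stimulation by acetylcholine added at 50nM. Intracellular calcium was read kinetically on FDSS for 3 min.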

[15] = target: Muscarinic acetylcholine receptor M1 (Homo sapiens) (UniProt P11229); test: Cholinergic receptor muscarinic 1 (CHRM1) small molecule agonists, cell-based qHTS assay (AID 1963589); note: nearly all actives have a fitted effect of over 35% in size
Method in brief: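 Agonist-mode calcium-flux screen: compounds at 15 concentrations, three independent runs, were pin-transferred onto dye-loaded human CHRM1-CHO cells. Fluorescence was then recorded kinetically every second over minutes.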

[16] = cAMP Responsive Elements (CRE) small molecule agonists, cell-based qHTS assay (AID 1963590)
Method in brief: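 Agonist mode: compound added to CRE-bla HEK 293T cells (2,000/well, 18 h after plating) for 3 h at 37 C/5% CO2. Reporter activity detected via FRET beta-lactamase substrate, 2 h room-temperature loading.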

[17] = cAMP Responsive Elements (CRE) small molecule antagonists, cell-based qHTS assay (AID 1963591; active = well fitted inhibition curve with a large enough effect in the signal ratio in the repeat runs, not every such curve was filed as active; the % refers to the signal ratio)
Method in brief: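 Antagonist mode: compounds are added alongside the adenylyl cyclase activator NKH477 (0.25 uM final) to CRE-bla HEK293T cells for 3 h. LiveBLAzer FRET substrate, 2 h at room temperature, reports bla expression.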

[18] = target: Beta-2 adrenergic receptor (Homo sapiens) (UniProt P07550); test: Adrenergic beta2 receptor (ADRB2) small molecule antagonists, cell-based qHTS assay (AID 1963592); note: nearly all actives have a fitted effect of over 50% in size; note: potency is the fitted concentration of half-maximal effect
Method in brief: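 Assay format: CHO-ADRB2 cells, 18-20hr seeding at 37C/5% CO2, then compound plus 1nM isoproterenol agonist mix for 0.5hr RT. Homogeneous time-resolved fluorescence cAMP detection after 1hr, expressed as 665/615 nm ratio.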

[19] = target: D(2) dopamine receptor (Homo sapiens) (UniProt P14416); test: Dopamine D2 receptor (DRD2) small molecule agonists, cell-based qHTS assay (AID 1963594); note: nearly all actives have a fitted effect of over 35% in size
Method in brief: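 HEK293 cells stably expressing DRD2 were cultured 24 h at 37 C, then given Ro20-1724 (0.1 mM final) and compounds for 10 min at room temperature. NKH477 (200nM) was then added for 30 min. cAMP was read by HTRF.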

[20] = target: D(2) dopamine receptor (Homo sapiens) (UniProt P14416); test: Dopamine D2 receptor (DRD2) small molecule antagonists, cell-based qHTS assay (AID 1963595; active = well fitted inhibition curve with a large enough effect in the signal ratio in the repeat runs, with a control signal flat; the % refers to the signal ratio)
Method in brief: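 HEK293 cells stably expressing DRD2 were preincubated with 0.1 mM Ro20-1724, then with compound for 10 min at room temperature. Cells were stimulated with 200 nM NKH477 plus 12 nM quinpirole for 30 min, and cAMP was read by HTRF.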

Chain of Gonadotropin-releasing hormone receptor (Homo sapiens) (P30968 whole entry, looked up): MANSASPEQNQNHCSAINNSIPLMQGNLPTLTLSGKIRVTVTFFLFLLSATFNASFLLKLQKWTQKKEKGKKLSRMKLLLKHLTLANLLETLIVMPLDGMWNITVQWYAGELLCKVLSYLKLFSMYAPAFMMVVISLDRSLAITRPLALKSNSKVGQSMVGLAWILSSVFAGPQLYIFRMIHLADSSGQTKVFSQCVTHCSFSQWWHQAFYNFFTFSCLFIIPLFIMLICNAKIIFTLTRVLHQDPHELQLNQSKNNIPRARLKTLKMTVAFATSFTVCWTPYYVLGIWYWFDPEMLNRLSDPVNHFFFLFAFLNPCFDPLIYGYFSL
Chain of Beta-2 adrenergic receptor (Homo sapiens) (P07550 whole entry, looked up): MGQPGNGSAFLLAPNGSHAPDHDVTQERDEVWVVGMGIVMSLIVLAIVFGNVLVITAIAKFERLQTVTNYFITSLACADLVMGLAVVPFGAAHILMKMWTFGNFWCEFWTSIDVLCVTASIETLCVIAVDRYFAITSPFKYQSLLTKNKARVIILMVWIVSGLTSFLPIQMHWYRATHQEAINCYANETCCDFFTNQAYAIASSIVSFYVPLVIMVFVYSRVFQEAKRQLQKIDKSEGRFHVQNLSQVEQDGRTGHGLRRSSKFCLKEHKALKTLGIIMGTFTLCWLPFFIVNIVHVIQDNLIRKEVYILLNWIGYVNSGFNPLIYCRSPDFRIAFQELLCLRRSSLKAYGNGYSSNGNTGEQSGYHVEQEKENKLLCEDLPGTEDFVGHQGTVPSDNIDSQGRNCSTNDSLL
Chain of KiSS-1 receptor (Homo sapiens) (Q969F8 whole entry, looked up): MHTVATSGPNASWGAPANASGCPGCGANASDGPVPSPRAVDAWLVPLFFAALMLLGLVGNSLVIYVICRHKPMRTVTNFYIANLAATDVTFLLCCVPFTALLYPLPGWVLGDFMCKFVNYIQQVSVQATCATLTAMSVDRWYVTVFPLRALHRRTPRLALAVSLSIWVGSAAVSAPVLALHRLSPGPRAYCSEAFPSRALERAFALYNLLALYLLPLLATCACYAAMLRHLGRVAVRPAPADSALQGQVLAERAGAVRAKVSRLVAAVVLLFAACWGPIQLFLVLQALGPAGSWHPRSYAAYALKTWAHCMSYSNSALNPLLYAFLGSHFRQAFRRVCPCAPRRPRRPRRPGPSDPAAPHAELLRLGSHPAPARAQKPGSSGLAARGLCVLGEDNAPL
Chain of 5-hydroxytryptamine receptor 2A (Homo sapiens) (P28223 whole entry, looked up): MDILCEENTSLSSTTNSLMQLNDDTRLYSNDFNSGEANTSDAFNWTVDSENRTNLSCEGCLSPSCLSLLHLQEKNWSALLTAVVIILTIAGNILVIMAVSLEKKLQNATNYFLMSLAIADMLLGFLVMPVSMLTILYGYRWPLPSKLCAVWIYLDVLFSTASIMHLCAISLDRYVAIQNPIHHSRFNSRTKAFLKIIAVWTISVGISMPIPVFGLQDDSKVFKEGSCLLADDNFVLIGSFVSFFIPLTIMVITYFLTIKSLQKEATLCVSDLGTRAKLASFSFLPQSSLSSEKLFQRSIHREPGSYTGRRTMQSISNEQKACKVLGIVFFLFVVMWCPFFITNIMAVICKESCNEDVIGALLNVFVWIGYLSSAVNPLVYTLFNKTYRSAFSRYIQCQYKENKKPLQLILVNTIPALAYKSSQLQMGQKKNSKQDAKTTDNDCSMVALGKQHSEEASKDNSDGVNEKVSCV
Chain of D(2) dopamine receptor (Homo sapiens) (P14416 whole entry, looked up): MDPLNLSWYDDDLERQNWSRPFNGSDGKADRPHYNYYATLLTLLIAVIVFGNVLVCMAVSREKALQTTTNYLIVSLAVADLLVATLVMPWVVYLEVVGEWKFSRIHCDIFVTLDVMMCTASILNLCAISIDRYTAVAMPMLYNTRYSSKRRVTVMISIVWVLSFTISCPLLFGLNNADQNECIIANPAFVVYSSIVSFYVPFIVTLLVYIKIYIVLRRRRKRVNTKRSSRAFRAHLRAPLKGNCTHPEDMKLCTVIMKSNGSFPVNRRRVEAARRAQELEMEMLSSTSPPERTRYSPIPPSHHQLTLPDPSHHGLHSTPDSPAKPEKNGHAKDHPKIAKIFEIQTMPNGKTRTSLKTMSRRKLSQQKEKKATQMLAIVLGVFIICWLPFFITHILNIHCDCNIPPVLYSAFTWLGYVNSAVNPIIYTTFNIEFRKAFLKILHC
Chain of Muscarinic acetylcholine receptor M1 (Homo sapiens) (P11229 whole entry, looked up): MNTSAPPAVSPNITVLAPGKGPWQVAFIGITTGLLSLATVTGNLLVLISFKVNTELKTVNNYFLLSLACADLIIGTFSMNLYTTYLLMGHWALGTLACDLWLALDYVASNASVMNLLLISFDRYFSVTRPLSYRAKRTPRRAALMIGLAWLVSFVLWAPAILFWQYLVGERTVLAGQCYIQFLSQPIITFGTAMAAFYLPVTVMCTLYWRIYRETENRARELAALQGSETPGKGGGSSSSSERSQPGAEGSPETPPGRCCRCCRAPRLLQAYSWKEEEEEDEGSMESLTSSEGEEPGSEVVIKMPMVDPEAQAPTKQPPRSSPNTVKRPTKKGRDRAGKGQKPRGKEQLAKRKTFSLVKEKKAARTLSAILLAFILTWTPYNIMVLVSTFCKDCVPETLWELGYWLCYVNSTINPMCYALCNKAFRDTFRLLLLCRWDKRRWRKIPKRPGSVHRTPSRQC

Structure (SMILES) | Potency [1] | Potency [2] | Potency [3] | Potency [4] | Potency [5] | Potency [6] | Potency [7] | Potency [8] | Potency [9] | Potency [10] | Potency [11] | Potency [12] | Potency [13] | Potency [14] | Potency [15] | Potency [16] | Potency [17] | Potency [18] | Potency [19] | Potency [20]
CS(=O)(=O)Cl | inactive | inactive | inactive | inactive | inactive | inactive | inactive | inactive | inactive | inactive | inactive | inactive | inactive | inactive | inactive | inactive | inactive | inactive | inactive | inactive
CCN(CC)CCO | inactive | inactive | inactive | inactive | inactive | inactive | inactive | inactive | inactive | inactive | inactive | inactive | inactive | inactive | inactive | inactive | inactive | inactive | inactive | inactive
NC(=O)CF | inactive | inactive | inactive | inactive | inactive | inactive | inactive | inactive | inactive | inactive | inactive | inactive | inactive | inactive | inactive | inactive | inactive | inactive | inactive | inactive
ClCC(Cl)CCl | inactive | inactive | inactive | inactive | inactive | inactive | inactive | inactive | inactive | inactive | inactive | inactive | inactive | inactive | inactive | inactive | inactive | inactive | inactive | inactive
FC(Cl)(Cl)Cl | inactive | inactive | inactive | inactive | inactive | inactive | inactive | inactive | inactive | inactive | inactive | inactive | inactive | inactive | inactive | inactive | inactive | inactive | inactive | inactive
N#Cc1cc([N+](=O)[O-])ccc1N | inactive | inactive | inactive | inactive | inactive | inactive | inactive | inactive | inactive | inactive | inactive | inactive | inactive | inactive | inactive | inactive | inactive | inactive | inactive | inactive
Oc1ccc(Cl)c(Cl)c1 | inactive | inactive | inactive | inactive | inactive | inactive | inactive | inactive | inactive | inactive | inactive | inactive | inactive | inactive | inactive | inactive | inactive | inactive | inactive | inactive
CNCC(O)c1ccc(O)cc1 (stereo not given) | inactive | inactive | inactive | inactive | inactive | inactive | inactive | inactive | inactive | inactive | inactive | inactive | inactive | inactive | inactive | inactive | inactive | inactive | inactive | inactive
Cn1cc(-c2ccccc2)c(=O)c(-c2cccc(C(F)(F)F)c2)c1 | inactive | inactive | inactive | inactive | inactive | inactive | inactive | inactive | inactive | inactive | inactive | inactive | inactive | inactive | inactive | inactive | inactive | 29.9 µM (active) and inactive | inactive | inactive
CCCCCCC#N | inactive | inactive | inactive | inactive | inactive | inactive | inactive | inactive | inactive | inactive | inactive | inactive | inactive | inactive | inactive | inactive | inactive | inactive | inactive | inactive
Clc1ccc(C(c2ccc(Cl)cc2)C(Cl)(Cl)Cl)cc1 | 38.8 µM (active) | inactive | inactive | inactive | inactive | inactive | inactive | inactive | inactive | inactive | inactive | inactive | inactive | inactive | inactive | inactive | inactive | inactive | inactive | inactive
OCC(O)CCl (stereo not given) | inactive | inactive | inactive | inactive | inactive | inactive | inactive | inactive | inactive | inactive | inactive | inactive | inactive | inactive | inactive | inactive | inactive | inactive | inactive | inactive
CCC(=O)c1ccccc1 | inactive | inactive | inactive | inactive | inactive | inactive | inactive | inactive | inactive | inactive | inactive | inactive | inactive | inactive | inactive | inactive | inactive | inactive | inactive | inactive
CN(CCO)CCO | inactive | inactive | inactive | inactive | inactive | inactive | inactive | inactive | inactive | inactive | inactive | inactive | inactive | inactive | inactive | inactive | inactive | inactive | inactive | inactive
Nc1cccnc1 | inactive | inactive | inactive | inactive | inactive | inactive | inactive | inactive | inactive | inactive | inactive | inactive | inactive | inactive | inactive | inactive | inactive | inactive | inactive | inactive

Reference: PubChem BioAssay (Tox21)
